This note sets out measurements from PubChem BioAssay (NCATS).

Records with an inconclusive call do not appear. Calls of active or inactive are those of the source. Unless noted, the rule behind the calls is not given here.

The nature of experiment [1]: qHTS profiling of the MIPE4 collection as inhibitors of Plasmodium falciparum (3D7) proliferation (AID 743344).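 Note: scaled between DMSO vehicle wells and 0.29 µM artemisinin as full inhibition.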 The following applies: P. falciparum 3D7 in erythrocytes, SYBR Green DNA fluorescence, 72 h; at 28.5 µM unless noted. The gist of the method:
(§1)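 Parasite DNA was quantified by SYBR Green I fluorescence (ex 485, em 535 nm) after overnight lysis in saponin/Triton buffer at room temperature. Cultures at 0.3% parasitemia and 2.5% hematocrit were first exposed to compound for 72 h at 37 C; signals were normalised to artemisinin (0.29 uM) and vehicle wells.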

A short description of experiment [2]: qHTS profiling of the MIPE4 collection as inhibitors of Plasmodium falciparum (DD2) proliferation (AID 743345). The following applies: P. falciparum Dd2 in erythrocytes, SYBR Green DNA, 72 h; at 28.5 µM unless noted. The gist of the method: as §1
Experiment [3] in a line: qHTS profiling of the MIPE4 collection as inhibitors of Plasmodium falciparum (DD2) proliferation (Rep 2) (AID 743346). The following applies: P. falciparum Dd2 in erythrocytes, SYBR Green DNA, 72 h; at 28.5 µM unless noted. The gist of the method: as §1
Experiment [4] is described as follows: qHTS profiling of the MIPE4 collection as inhibitors of Plasmodium falciparum (HB3) proliferation (AID 743347).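 Note: plate controls were DMSO vehicle wells for no effect and artemisinin wells for full effect.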 The following applies: P. falciparum HB3 in erythrocytes, SYBR Green DNA, 72 h; at 28.5 µM unless noted. The gist of the method: as §1
Experiment [5] in a line: High-throughput drug toxicity screening in the BPDCN cell line Gen2.2 (AID 1224824).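 Note: cells exposed to compounds for 48 h before reading.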 The following applies: Gen2.2 BPDCN cells; at 45.8 µM (top of the series) unless noted. The gist of the method: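 Gen2.2 cells, 500 per well in phenol red-free RPMI with 10% FBS, exposed to compounds 48 h at 37 C, 5% CO2; viability by CellTiter-Glo luminescence. Percent activity scaled to DMSO (100%) and 9.2 uM bortezomib final (0%).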

A short description of experiment [6]: High-throughput drug toxicity screening in the BPDCN cell line Cal-1 (AID 1224825). The following applies: Cal-1 BPDCN cell viability, qHTS; at 45.8 µM (top of the series) unless noted. The gist of the method: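 CellTiter-Glo luminescence after 48 h compound exposure; percent activity scaled with DMSO as 100% and bortezomib (9.2 uM final) as 0%. Cal-1 cells seeded at 500/well in RPMI, 10% FBS, no phenol red.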

Experiment [7] in a line: qHTS assay for measurement of the activity of small molecule inhibitors on Zika virus induced Caspase-3 activity in human iPSC derived neural progenitor cells (hNPCs) (AID 1224857; active = well fitted curve in the direction sought with a large enough effect; an effect the other way counts as inactive or inconclusive; note: % of control where 0% means no effect; nearly all actives have a fitted effect of over 65% in size). The gist of the method:
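Values are percent inhibition of virus-induced caspase-3/7 signal, scaled between uninfected cells and ZIKV-infected cells. Infection used 2 FFU/cell for 6 h after 1 h compound exposure.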

The nature of experiment [8]: qHTS assay for measurement of the activity of small molecule inhibitors on Zika virus induced Caspase-3 activity in human astrocytoma cells (AID 1224859; active = well fitted curve in the direction sought with a large enough effect; an effect the other way counts as inactive or inconclusive;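 note: plate controls were ZIKV-infected untreated cells for no effect and uninfected cells for full effect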). The gist of the method:
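Compound added 1 h pre-infection; ZIKV 2 FFU/cell on SNB-19 cells, 6 h, 37 C/5% CO2. Caspase-Glo 3/7 luminescence; values as % inhibition of ZIKV-induced caspase activity.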

A short description of experiment [9]: qHTS Screen of the MIPE 4.0 Collection Against Ewings Sarcoma (RDES) (AID 1259252; active = well fitted curve in the direction sought with a large enough effect; an effect the other way counts as inactive or inconclusive; note: nearly all actives have a fitted effect of over 35% in size; note: potency is the fitted concentration of half-maximal effect). The gist of the method:
(§2)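 Dose series incubated 48 h with cells in RPMI plus 5% FBS, glutamine and penicillin/streptomycin; cell viability then quantified via CellTiter-Glo.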

Experiment [10] in a line: qHTS profiling for inhibitors of Plasmodium falciparum (DD2) proliferation (AID 743323). The following applies: lower = more inhibition; at 28.7 µM (top of the series) unless noted. The gist of the method:
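SYBR Green fluorescence (ex 485, em 535 nm) of lysed cultures gives parasite DNA content; wells normalized to artemisinin (0.29 uM) and DMSO controls. Infected red cells: 0.3% parasitemia, 2.5% hematocrit, 72 h, 37 C.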

Experiment [11] is described as follows: qHTS profiling for inhibitors of Plasmodium falciparum (HB3) proliferation (AID 743324; active = well fitted curve in the direction sought with a large enough effect; an effect the other way counts as inactive or inconclusive;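 note: 100% = DMSO vehicle wells and 0% = artemisinin-treated control wells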). The following applies: Plasmodium falciparum HB3 blood-stage proliferation; at 28.7 µM (top of the series) unless noted. The gist of the method: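 SYBR Green fluorescence (485 ex/535 em) of lysed cultures, incubated overnight at room temperature in the dark, quantifies parasite DNA. Infected erythrocytes at 0.3% parasitemia and 2.5% hematocrit were exposed 72 h; values normalized to DMSO and 0.29 uM artemisinin controls.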

Experiment [12] can be described thus: qHTS Screen of the MIPE 4.0 Collection Against Ewings Sarcoma (TC71) (AID 1259253; active = well fitted curve in the direction sought with a large enough effect; an effect the other way counts as inactive or inconclusive; note: potency is the fitted concentration of half-maximal effect; nearly all actives have a fitted effect of over 40% in size). The gist of the method: as §2
Experiment [13] can be described thus: qHTS Screen of the MIPE 4.0 Collection Against Ewings Sarcoma (EW8) (AID 1259255; active = well fitted curve in the direction sought with a large enough effect; an effect the other way counts as inactive or inconclusive; note: potency is the fitted concentration of half-maximal effect; nearly all actives have a fitted effect of over 35% in size). The gist of the method:
as §2

Experiment [14] can be described thus: qHTS Screen of the MIPE 4.0 Collection Against Ewings Sarcoma (TC32) (AID 1259256; active = well fitted curve in the direction sought with a large enough effect; an effect the other way counts as inactive or inconclusive; note: nearly all actives have a fitted effect of over 45% in size; note: potency is the fitted concentration of half-maximal effect). The gist of the method: as §2
Experiment [15] can be described thus: Identifying Small Molecule Inhibitors of Pancreatic Cancer Stem Cells (Panc1, Spheroid) (AID 1259359; active = well fitted curve in the direction sought with a large enough effect; an effect the other way counts as inactive or inconclusive;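 note: potency is the fitted concentration of half-maximal effect; compound exposure lasted 48 h before reading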). The gist of the method: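 After a 4 h attachment period, compounds were pinned into wells and cultures held 48 h under standard incubator conditions. Viability was then measured as CellTiter-Glo luminescence following 10 min at room temperature.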
The nature of experiment [16]: Identifying Small Molecule Inhibitors of Pancreatic Cancer Stem Cells (SN12C, Spheroid) (AID 1259360; active = well fitted curve in the direction sought with a large enough effect; an effect the other way counts as inactive or inconclusive; note: potency is the fitted concentration of half-maximal effect). The following applies: Potency: SN12C spheroid viability. The gist of the method: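 Endpoint: ATP-based luminescence, 48 h drug exposure. Bortezomib at 9.2 uM final as full-kill control; DMSO vehicle as negative control; activity normalized between vehicle and cell-free wells.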

`CO[C@H]1C=CO[C@@]2(C)Oc3c(C)c(O)c4c(O)c(c(C=NN5CCN(C)CC5)c(O)c4c3C2=O)NC(=O)C(C)=CC=C[C@H](C)[C@H](O)[C@@H](C)[C@@H](O)[C@@H](C)[C@H](OC(C)=O)[C@H]1C` yielded a parasite growth, % of DMSO control in experiment [1] of 5.51% [at 5.51 µM]. Further, the parasite growth remaining, % of DMSO control (lower = more inhibition) in experiment [2] was found to be 11.4% [at 5.51 µM]. Also, the parasite growth, % of control (lower = inhibition) in [3] was 10.3% [at 5.51 µM]. The growth, % of control in experiment [4] turned out to be 3.06% [at 5.51 µM]. Also, the cell viability, % of control (lower = more cytotoxic) in [5] is 73% [at 15.3 µM]. Moreover, the viability (% of control) in [6] was determined as 41.4% [at 15.3 µM]. The Potency result in experiment [7], in experiment [8] and in [9] was “inactive” each time.

As to `C[C@H](c1ccc(F)cc1CCCC(=O)O)N(c1cc(F)ccc1F)S(=O)(=O)c1ccc(Cl)cc1`, the parasite growth, % of DMSO control in [1] amounted to 48.3%. In addition, in experiment [2], the parasite growth remaining, % of DMSO control (lower = more inhibition) is 42.9%. Also, in experiment [3], the parasite growth, % of control (lower = inhibition) worked out at 35.7%. The molecule also came in with a growth, % of control in experiment [4] of 47.7%. Besides, the cell viability, % of control (lower = more cytotoxic) in [5] is 144%. For the same molecule, the viability (% of control) in experiment [6] was 92.6%. Also, the Potency result in experiment [7] and in experiment [8] was “inactive” each time. The Potency in [9] was 18.7 µM (active).

Take `CNC(=O)c1cc(Oc2ccc(NC(=O)Nc3ccc(Cl)c(C(F)(F)F)c3)c(F)c2)ccn1`: the activity, percent of control in [10] was found to be 5.46%. The same molecule registered a remaining proliferation (% of control), lower = more inhibition in [11] of 1.38%. Further, the parasite growth, % of DMSO control in experiment [1] turned out to be 5.25%. The parasite growth remaining, % of DMSO control (lower = more inhibition) in experiment [2] amounted to 33.1%. Also, in experiment [3], the parasite growth, % of control (lower = inhibition) was determined as 11.8%. Moreover, in experiment [4], the growth, % of control came to 4.74%. The cell viability, % of control (lower = more cytotoxic) in experiment [5] was determined as 16.6%. Further, in [6], the viability (% of control) is 31.5%. Moreover, the Potency entry in experiment [7] and in experiment [8] was “inactive” in each case. The Potency is 20.9 µM (active) in experiment [12]; 20.9 µM (active) in experiment [13]; 20.9 µM (active) in experiment [14]; 20.9 µM (active) in experiment [15]; 18.7 µM (active) in experiment [16].

As for `OC[C@H]1O[C@@H](OCCc2ccc(O)cc2)[C@H](O)[C@@H](O)[C@H]1O`, in experiment [1], the parasite growth, % of DMSO control was found to be 97.9%. In [2], the parasite growth remaining, % of DMSO control (lower = more inhibition) is 103%. Further, the parasite growth, % of control (lower = inhibition) in experiment [3] was found to be 131%. Further, in experiment [4], the growth, % of control amounted to 104%. The cell viability, % of control (lower = more cytotoxic) in experiment [5] was 106%. In addition, the viability (% of control) in [6] stood at 96.6%. The Potency entry in experiment [7] and in [8] was “inactive” in each case. The Potency in experiment [9] is 23.5 µM (active).

Turning to `CN[C@H]1[C@@H](O[C@@H]2[C@H](O[C@@H]3[C@@H](O)[C@@H](O)[C@@H](N=C(N)N)[C@@H](O)[C@@H]3N=C(N)N)O[C@H](C)[C@@]2(O)C=O)O[C@@H](CO)[C@@H](O)[C@H]1O`, in experiment [2], the parasite growth remaining, % of DMSO control (lower = more inhibition) came to 94.4% [at 9.64 µM]. Moreover, the parasite growth, % of control (lower = inhibition) in experiment [3] stood at 87.4% [at 9.64 µM]. For the same molecule, in [4], the growth, % of control amounted to 89.1% [at 9.64 µM]. In addition, the cell viability, % of control (lower = more cytotoxic) in experiment [5] came to 122% [at 15.3 µM]. In experiment [6], the viability (% of control) came to 118% [at 15.3 µM]. The Potency entry in experiment [7], in experiment [8], in experiment [9] and in [14] was “inactive” each time.

In turn, `COc1ccc2c(c1)c(C1=C(c3c[nH]c4ccccc34)C(=O)NC1=O)cn2CCCN(C)C` came in with a parasite growth, % of DMSO control in experiment [1] of 5.52%. For the same molecule, the parasite growth remaining, % of DMSO control (lower = more inhibition) in experiment [2] was found to be 8.71%. In [4], this molecule registered a growth, % of control of 5.22%. In experiment [5], the cell viability, % of control (lower = more cytotoxic) amounted to 8.51%. In [6], the viability (% of control) was determined as 8.47%. The Potency result in experiment [7] and in experiment [8] was “inactive” each time. In [9], the Potency is 0.0083 µM (active).

On to `CC(C)(C)c1[nH]cnc1C=c1[nH]c(=O)c(=Cc2ccccc2)[nH]c1=O`, for which the parasite growth, % of DMSO control in experiment [1] is 20.3% [at 57.5 µM]. Besides, in experiment [3], the parasite growth, % of control (lower = inhibition) was 23.1% [at 57.5 µM]. This molecule showed a growth, % of control in [4] of 7.41% [at 57.5 µM]. Further, the cell viability, % of control (lower = more cytotoxic) in [5] came to 15.7% [at 92.2 µM]. Also, the viability (% of control) in [6] is 5.98% [at 92.2 µM]. For the same molecule, the Potency result in experiment [7], in experiment [8] and in experiment [9] was “inactive” in each case. The Potency in experiment [15] is 0.0019 µM (active); in experiment [16], 14.8 µM (active).

In [1], `C#C[C@]1(O)CC[C@H]2[C@H]3CCc4cc(OC)ccc4[C@H]3CC[C@@]21C` yielded a parasite growth, % of DMSO control of 76.5%. In addition, in experiment [2], the parasite growth remaining, % of DMSO control (lower = more inhibition) came to 98.2%. In addition, the parasite growth, % of control (lower = inhibition) in experiment [3] is 90.2%. Besides, the growth, % of control in experiment [4] stood at 87.7%. In addition, the cell viability, % of control (lower = more cytotoxic) in experiment [5] is 211%. The viability (% of control) in experiment [6] was found to be 98%. Further, the Potency result in experiment [7] and in [8] was “inactive” throughout. Further, the Potency in experiment [9] was 20.9 µM (active).

In turn, `COc1cc2c(cc1OC)[C@@H]1Cc3ccc(OC)c(OC)c3CN1CC2` showed a parasite growth, % of DMSO control in [1] of 25.7%. For the same molecule, the parasite growth remaining, % of DMSO control (lower = more inhibition) in experiment [2] turned out to be 36.6%. The parasite growth, % of control (lower = inhibition) in [3] came out at 26.7%. Further, the growth, % of control in [4] is 11.1%. In [5], the cell viability, % of control (lower = more cytotoxic) was found to be 132%. Further, in experiment [6], the viability (% of control) was 20.2%. The Potency entry in [7] and in experiment [8] was “inactive” throughout. For the same molecule, in experiment [9], the Potency was 7.43 µM (active).
